Results from PubChem BioAssay (Tox21).
Results filed as inconclusive are left out. Calls of active or inactive are those of the source. Unless noted, the call rests on the fitted dose curve; in most records, active means well fitted curve in the direction sought with a large enough effect in the repeat runs; inconclusive means weak or mixed curves; inactive means no such curve, though single readings can be large; an effect the other way counts as inactive or inconclusive.

How the values were obtained:
[1] = molecular target: Thyrotropin receptor (Homo sapiens) (UniProt P16473); test: qHTS assay to identify small molecule antagonists of the thyroid stimulating hormone receptor (TSHR) signaling pathway (AID 1259385; calls by dose curve; further: nearly all actives have a fitted effect of over 20% in size)
Chain of Thyrotropin receptor (Homo sapiens) (P16473 whole entry, looked up): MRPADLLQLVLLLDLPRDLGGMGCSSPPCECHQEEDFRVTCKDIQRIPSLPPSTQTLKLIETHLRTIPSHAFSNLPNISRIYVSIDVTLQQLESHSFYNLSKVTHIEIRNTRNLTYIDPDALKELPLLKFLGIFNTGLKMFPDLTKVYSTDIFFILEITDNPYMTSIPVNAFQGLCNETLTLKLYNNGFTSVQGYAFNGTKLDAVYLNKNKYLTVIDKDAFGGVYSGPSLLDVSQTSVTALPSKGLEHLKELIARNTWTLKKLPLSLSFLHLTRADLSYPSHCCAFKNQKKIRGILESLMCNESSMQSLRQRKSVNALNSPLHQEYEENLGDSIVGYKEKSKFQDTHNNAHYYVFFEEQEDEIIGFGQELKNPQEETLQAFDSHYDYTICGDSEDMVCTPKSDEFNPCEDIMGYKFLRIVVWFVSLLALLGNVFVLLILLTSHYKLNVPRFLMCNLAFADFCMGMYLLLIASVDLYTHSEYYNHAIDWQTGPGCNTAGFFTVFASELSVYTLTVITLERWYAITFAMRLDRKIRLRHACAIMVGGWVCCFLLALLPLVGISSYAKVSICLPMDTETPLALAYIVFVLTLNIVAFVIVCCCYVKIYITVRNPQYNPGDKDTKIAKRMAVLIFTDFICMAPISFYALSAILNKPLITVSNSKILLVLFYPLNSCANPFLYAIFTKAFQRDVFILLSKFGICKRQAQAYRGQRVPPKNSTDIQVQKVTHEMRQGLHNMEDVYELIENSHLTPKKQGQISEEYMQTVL
Method in brief: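 Antagonist mode: compound-treated TSHR-expressing HEK293 cells were stimulated with 1.5 ng/mL TSH (final) in presence of Ro20-1724 for 30 min at RT. HTRF cAMP detection after 1 h; each compound tested at 15 concentrations, triplicate.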

[2] = qHTS assay to identify small molecule agonists of the estrogen receptor alpha (ER-alpha) signaling pathway in the presence of an antagonist - cell viability counter screen (AID 1259386);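 further: series mostly up to about 92 µM; cells exposed to compounds for 22 h at 37 °C before the viability read; nearly all actives have a fitted effect of over 30% in size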
Method in brief: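 Cytotoxicity was measured in parallel with the ERE-luciferase agonist screen, in the same wells. The cells were VM7Luc4E2, which endogenously express ER-alpha, and treatment was with compounds plus 10.0nM ICI-182,780 for 22hr.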

[3] = molecular target: Progesterone receptor (Homo sapiens) (UniProt P06401); test: qHTS assay to identify small molecule agonists of the progesterone receptor (PR) signaling pathway (AID 1346784; calls by dose curve; further: nearly all actives have a fitted effect of over 30% in size; further: potency means the concentration at half of the fitted maximal effect)
Chain of Progesterone receptor (Homo sapiens) (P06401 whole entry, looked up): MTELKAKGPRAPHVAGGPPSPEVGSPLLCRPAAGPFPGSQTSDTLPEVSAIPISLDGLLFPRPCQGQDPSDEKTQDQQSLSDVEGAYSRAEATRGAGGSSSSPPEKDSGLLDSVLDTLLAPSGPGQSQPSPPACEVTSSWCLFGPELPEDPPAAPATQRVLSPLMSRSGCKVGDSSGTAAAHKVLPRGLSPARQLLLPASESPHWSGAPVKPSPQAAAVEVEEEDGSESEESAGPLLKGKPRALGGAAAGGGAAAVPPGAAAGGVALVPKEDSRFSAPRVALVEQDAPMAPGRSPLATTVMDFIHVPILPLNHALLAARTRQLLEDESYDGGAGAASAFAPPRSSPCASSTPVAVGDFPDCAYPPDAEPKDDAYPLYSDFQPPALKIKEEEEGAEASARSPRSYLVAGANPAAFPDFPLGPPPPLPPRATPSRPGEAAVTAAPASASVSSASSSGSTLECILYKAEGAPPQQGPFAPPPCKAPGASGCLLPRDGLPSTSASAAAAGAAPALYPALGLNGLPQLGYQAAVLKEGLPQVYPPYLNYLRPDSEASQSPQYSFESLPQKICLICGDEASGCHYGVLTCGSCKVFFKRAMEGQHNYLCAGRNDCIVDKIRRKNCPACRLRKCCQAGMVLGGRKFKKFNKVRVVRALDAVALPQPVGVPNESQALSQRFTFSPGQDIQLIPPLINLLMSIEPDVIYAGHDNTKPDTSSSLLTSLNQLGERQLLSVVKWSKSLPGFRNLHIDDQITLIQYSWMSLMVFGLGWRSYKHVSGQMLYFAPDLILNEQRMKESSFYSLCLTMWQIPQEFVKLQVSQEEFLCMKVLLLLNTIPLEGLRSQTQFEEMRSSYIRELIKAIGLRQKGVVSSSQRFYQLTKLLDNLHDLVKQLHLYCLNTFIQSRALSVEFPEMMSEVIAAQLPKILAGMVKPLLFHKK
Method in brief: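 PR-UAS-bla HEK 293T cells carrying a UAS-driven beta-lactamase reporter were seeded in medium with 2% charcoal-stripped FBS, preincubated 6 hr at 37C, then exposed to compounds in DMSO for 16 hr; agonism was read by LiveBLAzer B/G FRET fluorescence.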

[4] = molecular target: Progesterone receptor (Homo sapiens) (UniProt P06401); test: qHTS assay to identify small molecule antagonists of the progesterone receptor (PR) signaling pathway (AID 1346795; active means well fitted inhibition curve with a large enough effect in the signal ratio in the repeat runs, not every such curve was filed as active; the % refers to the signal ratio; further: potency means the concentration at half of the fitted maximal effect)
Method in brief: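 PR-UAS-bla HEK293T cells carrying a UAS-driven beta-lactamase reporter were plated in medium with 2% charcoal-stripped FBS and rested 6 hr at 37C. Compounds were added with 1 nM R5020 (final) for 16 hr, then FRET substrate loaded 2 hr at room temperature.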

[5] = qHTS assay to identify small molecule antagonists of the progesterone receptor (PR) signaling pathway - cell viability counter screen (AID 1346798); further: series mostly up to about 92 µM; nearly all actives have a fitted effect of over 50% in size
Method in brief: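 PR-UAS-bla HEK293T cells in medium with 2% charcoal-stripped FBS were treated with compounds plus R5020 for 16 hr at 37C. Cell viability was then read by CellTiter-Glo luminescence after 30 min at room temperature in the same wells.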

[6] = qHTS assay to identify small molecule agonists of the progesterone receptor (PR) signaling pathway - cell viability counter screen (AID 1346799; calls by dose curve; further: nearly all actives have a fitted effect of over 45% in size; further: potency means the concentration at half of the fitted maximal effect)
Method in brief: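 PR-UAS-bla HEK293T cells, 3,000 per well in medium with 2% charcoal-stripped FBS, were preincubated 6 hr at 37C, then exposed to compounds for 16 hr; viability was read as CellTiter-Glo luminescence after 30 min at room temperature.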

[7] = qHTS assay to identify small molecule agonists of the TGF-beta/Smad signaling pathway - cell viability counter screen (AID 1346829); further: top concentration of the series differs between compounds; nearly all actives have a fitted effect of over 45% in size
Method in brief: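 Compound-treated SBE-bla HEK 293T cells (5 hr, 37 C) were assessed for viability with CellTiter-Glo in parallel with the reporter read.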

[8] = qHTS assay to identify small molecule agonists of the TGF-beta/Smad signaling pathway (AID 1346859; active means well fitted activation curve with a large enough effect in the signal ratio in the repeat runs, not every such curve was filed as active; the % refers to the signal ratio; further: series mostly up to about 77 µM)
Method in brief: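 HEK 293T cells stably carrying a beta-lactamase reporter driven by the Smad binding element were seeded overnight, exposed to DMSO-dissolved compounds for 5 hr at 37 C, 5% CO2, then loaded with FRET substrate for 2 hr at room temperature.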

[9] = molecular target: Thyrotropin-releasing hormone receptor (Homo sapiens) (UniProt P34981); test: qHTS assay to identify small molecule antagonists of the thyrotropin-releasing hormone receptor (TRHR) signaling pathway (AID 1346877; active means well fitted inhibition curve with a large enough effect in the repeat runs, not every such curve was filed as active; further: series mostly up to about 51 µM)
Chain of Thyrotropin-releasing hormone receptor (Homo sapiens) (P34981 whole entry, looked up): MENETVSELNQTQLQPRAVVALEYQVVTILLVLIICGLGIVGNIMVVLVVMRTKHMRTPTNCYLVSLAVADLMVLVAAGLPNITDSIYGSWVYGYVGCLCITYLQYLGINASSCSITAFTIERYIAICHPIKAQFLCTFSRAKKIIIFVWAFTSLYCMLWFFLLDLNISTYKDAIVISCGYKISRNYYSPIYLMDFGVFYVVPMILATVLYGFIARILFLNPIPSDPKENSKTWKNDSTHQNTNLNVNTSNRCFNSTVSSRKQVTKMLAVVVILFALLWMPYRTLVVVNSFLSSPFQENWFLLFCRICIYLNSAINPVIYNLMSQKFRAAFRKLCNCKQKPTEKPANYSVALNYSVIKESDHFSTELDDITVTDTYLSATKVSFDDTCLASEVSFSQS
Method in brief: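 Antagonism is measured as suppression of the calcium response to 1 nM TRH in TRHR-HEK293 cells that have been dye-loaded for 2 h at 37 °C after overnight plating. Each compound is tested at 15 concentrations in triplicate.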

[10] = qHTS assay to identify small molecule antagonists of the TGF-beta/Smad signaling pathway - cell viability counter screen (AID 1346824); further: nearly all actives have a fitted effect of over 50% in size
Method in brief: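 Cytotoxicity counter-screen run in the same wells as the beta-lactamase Smad reporter read: CellTiter-Glo luminescence after 30 min at room temperature. HEK 293T SBE-bla cells had 5 hr compound exposure at 37 C with TGF-beta1 (0.25 ng/mL stock).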

Measured: Potency

C[Si]1(C)O[Si](C)(C)O[Si](C)(C)O1
not listed: [10]
inactive: all other assays above

CCOC(=O)c1ccccc1OC
inactive: all assays above

Cc1cnc(C)c(C)n1
active: [6] 28.6 µM
not listed: [5] | [9]
inactive: all other assays above

Cn1c(=O)c2c(ncn2CC(=O)O)n(C)c1=O
inactive: all assays above

O=C(O)c1snc(Cl)c1Cl
inactive: all assays above

CCOCCn1c(C2CCN(CCc3ccc(C(C)(C)C(=O)O)cc3)CC2)nc2ccccc21
inactive: all assays above

CNC(=O)N(c1ccccc1)c1ccccc1
inactive: all assays above

CCCCCCOC(=O)CCCCCCCC(=O)OCCCCCC
inactive: all assays above

Oc1cc(O)c(Cl)cc1Cl
active: [4] 49.7 µM
not listed: [6] | [9]
inactive: all other assays above

CC(=O)Oc1ccc(C(=C2CCCCC2)c2ccc(OC(C)=O)cc2)cc1
active: [4] 13.3 µM
not listed: [5] | [9]
inactive: all other assays above

C=CC(C)(O)CCCC(C)CCCC(C)CCCC(C)C (centres undefined)
active: [3] 13.6 µM
not listed: [6]
inactive: all other assays above

O=C(CS)OCCOC(=O)CS
not listed: [5]
inactive: all other assays above

CC(C)(O)c1ccccc1CC[C@@H](SCC1(CC(=O)O)CC1)c1cccc(/C=C/c2ccc3ccc(Cl)cc3n2)c1
not listed: [6]
inactive: all other assays above

CCC(C(=O)OCCN(CC)CC)c1ccccc1 (centres undefined)
not listed: [5]
inactive: all other assays above

C1COCO1
inactive: all assays above

O=C(O)c1cccc(O)c1
inactive: all assays above

COc1cc2c(cc1OC)-c1cc(=Nc3c(C)cc(C)cc3C)n(C)c(=O)n1CC2
active: [4] 26.6 µM
not listed: [5] | [6]
inactive: all other assays above

Cc1c(C(=O)NN2CCCCC2)nn(-c2ccc(Cl)cc2Cl)c1-c1ccc(Cl)cc1
active: [4] 11.9 µM
not listed: [5] | [6] | [9]
inactive: all other assays above

CCCCOC(=O)CCS
not listed: [5] | [9] | [10]
inactive: all other assays above

CCN(Cc1cccc(S(=O)(=O)O)c1)c1ccc(C(=C2C=CC(=[N+](CC)Cc3cccc(S(=O)(=O)[O-])c3)C=C2)c2ccccc2)cc1
inactive: all assays above

Fc1c(F)c(F)c(Br)c(F)c1F
not listed: [5]
inactive: all other assays above

CCCCCCCCCCCC[N+](C)(C)CC(=O)[O-]
active: [6] 21.7 µM
not listed: [5]
inactive: all other assays above

Cc1cc(O)c(C(C)C)cc1Cl
inactive: all assays above
